Drawing on PubChem BioAssay (EPA / NIEHS), this text covers outcome and AC50 for 22 compounds.

Values joined by “and” are separate entries in the source; they are usually repeats but may differ in a detail not shown here. Equal entries are not always repeated. Results filed as inconclusive are left out. Active and inactive are the calls of the source. Rule for the calls: active = hit-call score of the fitted dose curve at least 0.9, where 1 is the maximum; inconclusive = response in the unintended direction; inactive = score below 0.9.

Test [1] can be described thus: ATG_XTT_Cytotoxicity: Cytotoxicity Assessment in the Attagene TRANS-FACTORIAL HepG2 Assay (AID 2283584). A digest of the protocol:
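Viability endpoint from XTT after 24 h chemical exposure of reporter-transfected human HepG2 liver cells; signal loss fitted relative to DMSO negative control.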

The target of test [2] is Cellular tumor antigen p53 (Homo sapiens) (UniProt P04637). In words: TOX21_p53_BLA_p2_ratio: Tox21 HCT-116 p53 Agonism Beta-lactamase Assay, Ratio, Phase 2 (AID 2283592). An outline of the steps:
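Read-out is the blue/green (460/530 nm, 405 nm excitation) ratio after 2 h CCF4-AM loading, fitted as gain versus DMSO. Compounds, pinned at 217-fold dilution from DMSO stocks, stayed 16 h on HCT-116 beta-lactamase reporter cells seeded 5 h earlier.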

Test [3] in a line: TOX21_p53_BLA_p3_viability: Viability Assessment in the Tox21 HCT-116 p53 Agonism Beta-lactamase Assay, Phase 3 (AID 2283593).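 Note: cells exposed to compound for 16 h before reading.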 An outline of the steps: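 Cellular ATP was quantified by CellTiter-Glo luminescence, read after 30 min at room temperature. Beforehand, HCT116 cells (4000/well) received compound 5 h post-seeding, 217-fold diluted from DMSO, then incubated 16 h at 37C.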

Test [4] in a line: TOX21_p53_BLA_p4_viability: Viability Assessment in the Tox21 HCT-116 p53 Agonism Beta-lactamase Assay, Phase 4 (AID 2283597).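 Note: hits lower the luminescence signal meaning cytotoxicity.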 A digest of the protocol: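 Cytotoxicity as reduced cellular ATP (CellTiter-Glo luminescence, 30 min room temperature), measured in the same wells following the CCF4 FRET p53 reading. Human HCT-116 cells received compounds in DMSO (217-fold dilution) for 16 h.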

For test [5], the target named is Cellular tumor antigen p53 (Homo sapiens) (UniProt P04637). In words: TOX21_p53_BLA_p5_ratio: Tox21 HCT-116 p53 Agonism Beta-lactamase Assay, Ratio, Phase 5 (AID 2283599). An outline of the steps: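 Beta-lactamase reporter ratio (blue 460 nm over green 530 nm, 405 nm excitation) after 2 h CCF4-AM loading, in HCT-116 cells exposed 16 h at 37 C to compounds pinned at 217-fold dilution. Increases relative to DMSO baseline scored.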

A short description of test [6]: TOX21_p53_BLA_p5_viability: Viability Assessment in the Tox21 HCT-116 p53 Agonism Beta-lactamase Assay, Phase 5 (AID 2283600). An outline of the steps:
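Viability came from CellTiter-Glo ATP luminescence, read after 30 min at room temperature. Before this, HCT-116 p53-bla cells (4000/well) had 16 hours of compound exposure at 37C, with DMSO stocks diluted 217-fold on transfer.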

In test [7] the target is Cellular tumor antigen p53 (Homo sapiens) (UniProt P04637). In words: TOX21_p53_BLA_p4_ratio: Tox21 HCT-116 p53 Agonism Beta-lactamase Assay, Ratio, Phase 4 (AID 2283601). An outline of the steps:
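Signal is the blue/green (460nm/530nm) ratio of cleaved versus uncleaved CCF4-AM substrate, read after 2 h substrate loading. Cells were HCT116 carrying the p53-responsive beta-lactamase reporter, dosed 16 h at 37C, 5% CO2; CellTiter-Glo measured in parallel.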

For test [8] the target is unchanged. Nature of the test: TOX21_p53_BLA_p3_ratio: Tox21 HCT-116 p53 Agonism Beta-lactamase Assay, Ratio, Phase 3 (AID 2283596). An outline of the steps: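 Cells were seeded at 4000/well, rested 5 h at 37C, then dosed with DMSO compound solutions (217-fold dilution) for 16 h. CCF4-AM substrate was loaded for 2 h at room temperature, and the 460/530 nm emission ratio was fitted for gain of signal versus DMSO.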

Test [9] in a line: TOX21_p53_BLA_p2_viability: Viability Assessment in the Tox21 HCT-116 p53 Agonism Beta-lactamase Assay, Phase 2 (AID 2283591).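 Note: compound exposure lasted 16 h at 37 °C; actives lower the ATP signal meaning cytotoxicity.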 A digest of the protocol:
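Cytotoxicity readout: CellTiter-Glo ATP luminescence, 30 min at room temperature, after the beta-lactamase read. Cells were HCT116 exposed 16 h at 37C to compounds pin-transferred at 217-fold dilution from DMSO stocks.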

Sequence of Cellular tumor antigen p53 (Homo sapiens) (P04637 whole entry, looked up): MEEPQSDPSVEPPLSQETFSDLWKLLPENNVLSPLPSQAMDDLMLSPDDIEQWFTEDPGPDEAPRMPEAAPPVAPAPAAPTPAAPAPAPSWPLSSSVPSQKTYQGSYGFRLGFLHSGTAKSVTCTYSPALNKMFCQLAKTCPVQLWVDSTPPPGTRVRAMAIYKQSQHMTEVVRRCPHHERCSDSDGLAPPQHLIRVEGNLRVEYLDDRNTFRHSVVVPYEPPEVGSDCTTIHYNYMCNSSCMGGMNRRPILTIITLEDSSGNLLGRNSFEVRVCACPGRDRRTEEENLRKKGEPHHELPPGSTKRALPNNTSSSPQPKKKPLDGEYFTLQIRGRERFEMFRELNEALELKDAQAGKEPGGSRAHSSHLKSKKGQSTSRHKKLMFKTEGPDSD

As for `C=C(C)C#N`, the compound was called inactive in [1], in [2], in test [3], in test [4], in test [5] and in test [6]. Moreover, the outcome in test [7] was inactive.

In the case of `OCc1ccco1`, the outcome in [1], in [2], in [3], in test [6] and in [7] was inactive.

For the compound `O=[N+]([O-])c1ccc2c3c(cccc13)CC2`, the compound was called inactive in test [1], in [2], in [3], in [8], in test [5] and in test [7].

Regarding `CC(=O)OC(c1ccccc1)C(Cl)(Cl)Cl` (stereo not drawn), the result in test [9], in [2], in test [3], in test [8], in test [4] and in test [5] was inactive. Moreover, the result in test [7] was inactive.

Take `[O-][Cl+2]([O-])O`: the compound was classed as inactive in [1], in [2], in [3], in test [8], in test [4] and in [5]. In addition, the call in [6] and in [7] was inactive.

Regarding `CC(C)c1ccc(CO)cc1`, the compound was classed as inactive in [9], in test [2], in [3], in [4], in test [5] and in test [6]. Further, the result in [7] was inactive.

Take `CC(C)OC(=O)Nc1ccccc1`: the outcome in test [1], in test [2], in [3], in test [8], in test [5] and in test [7] was inactive.

With `COc1ccc(C=O)cc1`, the compound was classed as inactive in test [1], in test [2], in test [8], in test [4], in test [5] and in test [7].

In the case of `Clc1ccc(COC(Cn2ccnc2)c2ccc(Cl)cc2Cl)cc1` (stereo not drawn), the AC50 in test [9] was 64.8 µM (active) and 73 µM (active) and 33.7 µM (active); in [2] it was 60.3 µM (active) and 33.3 µM (active) and 23.5 µM (active); in test [3] it was 72.9 µM (active) and 73.5 µM (active) and 23 µM (active); in [8], 66.3 µM (active) and 45.5 µM (active) and 34.6 µM (active); in test [4] it was 70.5 µM (active) and 61.1 µM (active) and 37.6 µM (active); in [5] it was 79.1 µM (active) and 60.7 µM (active) and 38.7 µM (active). Moreover, the AC50 was 85.2 µM (active) and 75.6 µM (active) and 36.2 µM (active) in test [6]; 77.8 µM (active) and 62 µM (active) and 33.9 µM (active) in test [7].

As for `Oc1ccc(-c2ccccc2)cc1`, the compound was classed as inactive in [9], in [2], in [3], in test [4], in test [5] and in test [6]. In addition, the result in [7] was inactive.

In the case of `CCOC(=O)Nc1cccc(OC(=O)Nc2ccccc2)c1`, the result in test [1], in test [2], in test [4] and in test [6] was inactive.

Consider `C=CC#N`, for which the call in [1], in [2], in test [3], in test [4], in [5] and in test [6] was inactive. For the same compound, in [7], the result was inactive.

In the case of `CCOP(=O)(CN(CCO)CCO)OCC`, the compound was called inactive in [1], in test [2], in test [3] and in [4].

As to `O=S(=O)(c1ccc(Cl)cc1)c1ccc(Cl)cc1`, the compound was called inactive in [1], in [2], in test [3], in test [8], in test [4] and in test [5]. The outcome in [6] and in test [7] was inactive.

On to `Cc1cc(=O)[nH]o1`, for which the result in test [1], in [2], in [5] and in test [6] was inactive.

As to `Cl/C=C\C[N+]12CN3CN(CN(C3)C1)C2`, the outcome in test [1], in [2], in [3], in [8], in [5] and in test [7] was inactive.

As for `CCOC(=O)/C=C(C)/C=C/C[C@@H](C)CCCC(C)C`, the outcome in [1], in [2], in test [8], in test [4], in test [5] and in test [6] was inactive. Also, the outcome in test [7] was inactive. Besides, the AC50 in test [3] is 58.3 µM (active).

Consider `CC(=O)c1cc(C(C)(C)C)cc2c1CCC2(C)C`, for which the compound was called inactive in [1], in [2], in test [3], in test [8], in test [5] and in [6]. In [7], the result was inactive.

For the compound `Nc1cccc2ccccc12`, the result in [1], in test [9], in test [8], in test [4], in test [5] and in test [7] was inactive.

Consider `CCCCP(CCCC)CCCC`, for which the outcome in test [9], in test [2], in test [3], in [8], in test [4] and in test [6] was inactive. The result in test [7] was inactive.

Turning to `c1ccc(N=NNc2ccccc2)cc1`, the outcome in test [9], in test [2], in test [3], in test [4], in [5] and in [6] was inactive. Also, the outcome in [7] was inactive.

With `Clc1nc(Cl)nc(Cl)n1`, the outcome in test [9], in test [2], in test [3], in test [8], in [4] and in test [5] was inactive. Moreover, the outcome in test [6] and in test [7] was inactive.
